Inconclusive results are not listed. Values without a mark were called inactive. The source made the active and inactive calls. Calls follow the shape of the dose curve; as a rule, active = well fitted inhibition curve with a large enough effect; inconclusive = small, poorly fitted or top-dose-only effect; inactive = flat fitted curve, though single readings scatter.
Test system: CP335
Assay: qHTS profiling for inhibitors of Plasmodium falciparum proliferation (AID 504749); also: nearly all actives have a fitted effect of over 60% in size;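 as to activity, negative = inhibition: 0% = DMSO vehicle and full inhibition = artemisinin control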
Conditions: P. falciparum in erythrocytes, SYBR Green DNA, 72 h; series mostly up to 28.7 µM; activity, negative = inhibition: at the top concentration
Summary of the method: (§1)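 Readout was DNA-dye fluorescence from lysed cultures, ex 485/em 535 nm. Parasitized red cells had grown 72 h with compound; data scaled between 0.29 uM artemisinin and DMSO wells and corrected using vehicle-only plates.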
Potency is read from the fitted curve at half-maximal effect.

| Structure (SMILES) | activity, negative = inhibition | Potency |
| --- | --- | --- |
| CC1(C)O[C@H]2C[C@@H]3[C@H]4CCC5=CC(=O)C=C[C@]5(C)[C@@]4(F)[C@@H](O)C[C@]3(C)[C@]2(C(=O)CO)O1 | 3.44% | – |
| COc1ccc(Cc2nccc3cc(OC)c(OC)cc23)cc1OC | 4.61% [at 12.8 µM] | – |
| CC(=O)c1ccc(S(=O)(=O)NC(=O)NC2CCCCC2)cc1 | 3.29% | – |
| CC(=O)N[C@@H](CS)C(=O)O | 4.25% | – |
| Cc1cnc(C(=O)O)c[n+]1[O-] | -1.05% | – |
| O=C1NC(=O)C(c2ccccc2)(c2ccccc2)N1 | 8.56% | – |
| CN(C)CCC(c1ccccc1)c1ccccn1 (configuration not stated) | – | 7.57 µM (active) |
| O=C1NCC2(CCN(CCc3ccccc3)CC2)O1 | 2.87% | – |
| NC(N)=Nc1nc(CSCC/C(N)=N/S(N)(=O)=O)cs1 | -2.44% | – |
| CCCCCN(C)CCC(O)(P(=O)(O)O)P(=O)(O)O | 5.66% | – |
| NCCS | 2.68% | – |
| COc1ccccc1N1CCN(CCCNc2cc(=O)n(C)c(=O)n2C)CC1 | -28.2% | – |
| O=C(NCCN1CCOCC1)c1ccc(Cl)cc1 | 4.4% | – |
| C[C@@H](O)[C@H]1C(=O)N2C(C(=O)O)=C(S[C@@H]3CN[C@H](C(=O)N(C)C)C3)[C@H](C)[C@H]12 | 6.18% | – |
| CC(=O)CCCCn1c(=O)c2c(ncn2C)n(C)c1=O | 2.86% [at 12.8 µM] | – |
| O=C(O)c1cc(-c2ccccc2)nc2ccccc12 | 4.63% | – |
| CCN(CC)C(=O)c1ccc(O)c(OC)c1 | – | inactive |
| CCCNC(=O)NS(=O)(=O)c1ccc(Cl)cc1 | 9.43% | – |
| CCN1CCC[C@H]1CNC(=O)c1cc(S(N)(=O)=O)ccc1OC | 4.68% | – |
| C[N+](C)(C)CCCCCC[N+](C)(C)C | 2.88% | – |
| O=c1[nH]cnc2c1ncn2[C@H]1CC[C@@H](CO)O1 | 1.69% | – |
| CCN(CC)CCNC(=O)c1ccc(N)cc1 | 9.27% | – |
| O=C(O)c1c(Cl)c(Cl)c(Cl)c(Cl)c1-c1c2cc(I)c(=O)c(I)c-2oc2c(I)c(O)c(I)cc12 | 1.88% | – |
| CCOC(=O)O[C@]1(C(=O)OCCl)CC[C@@H]2[C@H]3CCC4=CC(=O)C=C[C@]4(C)[C@@H]3[C@@H](O)C[C@@]21C | 4.91% | – |
| Clc1ccc(Cn2c(CN3CCCC3)nc3ccccc32)cc1 | -10.7% [at 12.8 µM] | – |
| CCN(CC)CCOC(=O)c1ccc(N)cc1 | 13% [at 12.8 µM] | – |

Test system: DFO2036
Assay: as above
Conditions: P. falciparum in erythrocytes, SYBR Green DNA, 72 h; series mostly up to 28.7 µM; activity, negative = inhibition: at the top concentration
Summary of the method: as §1

| Structure (SMILES) | activity, negative = inhibition | outcome |
| --- | --- | --- |
| Cc1cccc(C)c1OCC(C)N (configuration not stated) | -13.9% | – |
| CC1(C)O[C@H]2C[C@@H]3[C@H]4CCC5=CC(=O)C=C[C@]5(C)[C@@]4(F)[C@@H](O)C[C@]3(C)[C@]2(C(=O)CO)O1 | -3.46% | – |
| COc1ccc(Cc2nccc3cc(OC)c(OC)cc23)cc1OC | -0.898% [at 12.8 µM] | – |
| CC(=O)c1ccc(S(=O)(=O)NC(=O)NC2CCCCC2)cc1 | 0.649% | – |
| CC(=O)N[C@@H](CS)C(=O)O | 8.92% | – |
| Cc1cnc(C(=O)O)c[n+]1[O-] | -12.5% | – |
| O=C1NC(=O)C(c2ccccc2)(c2ccccc2)N1 | 8.17% | – |
| CN(C)CCC(c1ccccc1)c1ccccn1 (configuration not stated) | 13.4% | – |
| CC/C(=C(\c1ccccc1)c1ccc(OCCN(C)C)cc1)c1ccccc1 | -13.5% | – |
| O=C1NCC2(CCN(CCc3ccccc3)CC2)O1 | 8.53% | – |
| CC(=O)O[C@]1(C(C)=O)CC[C@H]2[C@@H]3C=C(Cl)C4=CC(=O)[C@@H]5C[C@@H]5[C@]4(C)[C@H]3CC[C@@]21C | -22.5% | – |
| NC(N)=Nc1nc(CSCC/C(N)=N/S(N)(=O)=O)cs1 | -8.26% | – |
| CCCCCN(C)CCC(O)(P(=O)(O)O)P(=O)(O)O | 9.84% | – |
| NCCS | 5.53% | – |
| COc1ccccc1N1CCN(CCCNc2cc(=O)n(C)c(=O)n2C)CC1 | – | inactive |
| O=C(NCCN1CCOCC1)c1ccc(Cl)cc1 | 5.22% | – |

From PubChem BioAssay (NCATS)
